Here are results for 25 compounds from PubChem BioAssay (NCATS).

In experiment [1] the target is Cellular tumor antigen p53 (Homo sapiens) (UniProt P04637). Description: Primary qHTS for small molecule compounds that upregulate eGFP-tagged delta133p53alpha (in N-terminal) cells. (AID 2060322). Further: nearly all actives have a fitted effect of over 75% in size. Further: potency means the concentration at half of the fitted maximal effect.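 On activation: cells pre-induced with doxycycline then dosed without doxycycline; series mostly up to about 56 µM; 0% = DMSO vehicle and 100% = reference activator.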 To be noted: NCI-H358 eGFP-delta133p53alpha fluorescence, 24 h; activation: active compounds read high. An outline of the steps: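 NCI-H358 cells pre-induced 24 h with 10 ng/ml doxycycline for eGFP-delta133p53alpha, plated dox-free and exposed 24 h at 37C to titrated compounds. Fixed, Hoechst-stained; gated GFP peak intensity by laser scanning cytometry, normalized to DMSO (0%) and 57.5 uM 5-azacytidine (100%).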
In general terms: In qHTS, concentration-response curves come from the screen itself.

Experiment [2] concerns the target Aldehyde dehydrogenase, mitochondrial (Homo sapiens) (UniProt P05091). Description: qHTS for Inhibitors of the Aldehyde Dehydrogenase Family (ALDH2) Primary screen (AID 2061308).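 Further: plate controls were vehicle for no effect and reference inhibitor for full effect; nearly all actives have a fitted effect of over 55% in size.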
Experiment [3] deals with Retinaldehyde dehydrogenase 3 (Homo sapiens) (UniProt P47895). The experiment in a line: qHTS for Inhibitors of the Aldehyde Dehydrogenase Family (ALDH1A3) Primary screen (AID 2061315).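 Further: plate controls were DMSO vehicle for no effect and reference inhibitor for full effect.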

Results filed as inconclusive are left out. Values without a mark were called inactive. Calls of active or inactive are those of the source. The call rests on the fitted dose curve; in most records, active means well fitted curve in the direction sought with a large enough effect; inconclusive means small, poorly fitted or top-dose-only effect, or another doubt; inactive means no such curve, though single readings can be large; an effect the other way counts as inactive or inconclusive.

Cellular tumor antigen p53 (Homo sapiens), sequence (P04637 whole entry, looked up): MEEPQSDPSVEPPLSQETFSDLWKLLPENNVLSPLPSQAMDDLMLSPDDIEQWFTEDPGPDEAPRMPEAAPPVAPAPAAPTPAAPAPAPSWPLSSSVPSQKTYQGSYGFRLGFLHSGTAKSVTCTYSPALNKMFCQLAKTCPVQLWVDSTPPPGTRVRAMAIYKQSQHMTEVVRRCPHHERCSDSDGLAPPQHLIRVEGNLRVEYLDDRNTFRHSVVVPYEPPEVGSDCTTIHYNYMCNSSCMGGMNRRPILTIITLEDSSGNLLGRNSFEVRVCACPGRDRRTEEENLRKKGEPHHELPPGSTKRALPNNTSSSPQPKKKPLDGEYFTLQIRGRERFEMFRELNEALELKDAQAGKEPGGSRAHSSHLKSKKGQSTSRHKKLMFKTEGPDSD

In the case of `C=C[C@]1(C)C=C2CCC3C(C)(CCC[C@@]3(C)C(=O)O)C2CC1` (stereo not given in full), in experiment [1], the activation is 3.57%. Moreover, the Potency result in experiment [2] and in experiment [3] was “inactive” in each case.
Regarding `CC(=O)c1ccc2c(c1)C(O)C(C(C)(C)O)O2` (stereo not given), the activation in experiment [1] is -6.11%. In addition, the Potency result in experiment [2] and in experiment [3] was “inactive” throughout.
Regarding `O=[N+]([O-])c1cccc2[nH]c(CNc3nc(N4CCOCC4)nc4c3ncn4-c3ccsc3)nc12`, in experiment [1], the Potency is 301 nM (active). Besides, the Potency result in experiment [2] and in experiment [3] was “inactive” in each case.
Consider `O=C(OCC1=CC(O)C2C=CO[C@@H](O[C@@H]3O[C@H](CO)[C@@H](O)[C@H](O)[C@H]3O)C12)c1ccccc1` (stereo not given in full), for which the activation in experiment [1] is -17.6%. Also, the Potency entry in experiment [2] and in experiment [3] was “inactive” each time.
Consider `Cc1cc(F)ccc1-c1nc(NCCN=C(N)NC#N)nc2c1ccc(=O)n2-c1c(F)cccc1F`, for which, in experiment [1], the activation is -4.46%. The Potency result in experiment [2] and in experiment [3] was “inactive” each time.
For the compound `Cc1ccc(S(=O)(=O)NCc2ccc(C(=O)NCCN(Cc3ccccc3)C(C)C)cc2)cc1`, the activation in experiment [1] is 3.67%. Further, the Potency entry in experiment [2] and in experiment [3] was “inactive” each time.
Consider `CC(=O)O[C@@H]1CC2C(/C=C(\C)C(=O)[C@@]3(O)C[C@@H](C)[C@H](OC(=O)c4ccccc4)C3/C=C/1C)C2(C)C` (stereo not given in full), for which the activation in experiment [1] is -10.7%. The Potency entry in experiment [2] and in experiment [3] was “inactive” in each case.
As to `O=C(O)CCc1cccc(O[C@@H]2O[C@H](CO)[C@@H](O)[C@H](O)[C@H]2O)c1O`, the activation in experiment [1] is -6.87%. In addition, the Potency result in experiment [2] and in experiment [3] was “inactive” each time.
For `CC(=O)OCC1=C[C@H](O)[C@@H]2C(C(=O)O)=CO[C@@H](O[C@@H]3O[C@H](CO)[C@@H](O)[C@H](O)[C@H]3O)[C@H]12`, in experiment [1], the activation was 0.763%. Also, the Potency entry in experiment [2] and in experiment [3] was “inactive” in each case.
For `COc1c(/C=C/C(C)(C)O)ccc2c1C(=O)OCc1cc(C)cc(O)c1O2`, the activation in experiment [1] was -12.5%. Further, the Potency entry in experiment [2] and in experiment [3] was “inactive” in each case.
Take `CC(C)=CCC(O)[C@](C)(O)C1[C@H](O)C[C@@]2(C)C3CC=C4C(C[C@H](O)[C@@H](O[C@@H]5O[C@H](CO)[C@@H](O)[C@H](O)[C@H]5O)C4(C)C)[C@]3(C)C(=O)C[C@]12C` (stereo not given in full): the activation in experiment [1] was 10.7%. For the same compound, the Potency result in experiment [2] and in experiment [3] was “inactive” throughout.
As for `CCC(C)/C=C(C)/C=C/C1=CC2=C(Cl)C(=O)C(C)(OC(C)=O)C(=O)C2=CN1C1CCCCN(C(CCC(N)=O)C(=O)O)C1=O` (stereo not given), the activation in experiment [1] is 2.68%. The Potency result in experiment [2] and in experiment [3] was “inactive” each time.
For `CC(=O)O[C@@H](C[C@@H]1C=C(C)C(=O)O1)[C@H](C)[C@H]1CCC2[C@@]3(C)CC[C@H](O[C@@H]4O[C@H](CO)[C@@H](O)[C@H](O)[C@H]4O[C@@H]4O[C@@H](C)[C@H](O)[C@@H](O)[C@H]4O)C(C)(C)C3CC[C@@]2(C)[C@@]12COC(=O)C2` (stereo not given in full), the activation in experiment [1] is 1.79%. The Potency result in experiment [2] and in experiment [3] was “inactive” throughout.
For `CC(C)CNCc1ccc(-c2ccccc2S(=O)(=O)N2CCCC2)cc1`, in experiment [1], the activation is 11.7%. Moreover, the Potency entry in experiment [2] and in experiment [3] was “inactive” each time.
Regarding `COc1ccc([C@H]2Cc3cccc(O)c3C(=O)O2)cc1OC`, the activation in experiment [1] was 6.87%. The Potency result in experiment [2] and in experiment [3] was “inactive” in each case.
Take `CC1[C@@H](O)[C@@H](O)C2[C@]3(C)C(C[C@H]4OC(=O)[C@H](O)[C@]1(O)[C@@]24C)C(C)(O)C[C@H](O)[C@H]3O` (stereo not given in full): in experiment [1], the activation is -16%. Also, the Potency entry in experiment [2] and in experiment [3] was “inactive” in each case.
For `C[C@]12C[C@@H](O)[C@@H]3C[C@@]1(O[C@@H]1O[C@H](CO)[C@@H](O)[C@H](O)[C@H]1O)[C@]3(COC(=O)c1ccccc1)C(=O)O2`, the activation in experiment [1] is 25.9%. Further, the Potency entry in experiment [2] and in experiment [3] was “inactive” throughout.
Regarding `C[C@@H](Cc1cc2c(c(C(N)=O)c1)N(CCCO)CC2)NCCOc1ccccc1OCC(F)(F)F`, in experiment [1], the activation was 13.7%. Further, the Potency entry in experiment [2] and in experiment [3] was “inactive” each time.
On to `CCC(C)C(=O)O[C@H]1[C@@H](O[C@H]2O[C@H](CO)[C@@H](O)[C@H](O)[C@H]2O)O[C@H](CO)[C@@H](O)[C@@H]1O` (stereo not given in full), for which the activation in experiment [1] is 13.7%. The Potency entry in experiment [2] and in experiment [3] was “inactive” throughout.
Take `CC1(C)CCC2(C(=O)O)C(O)CC3(C)C(=CCC4C5(C)CCC(OC6OC(CO)C(O)C(O)C6OC6OC(CO)C(O)C(O)C6OC6OCC(O)(CO)C6O)C(C)(C)C5CCC43C)C2C1` (stereo not given): in experiment [1], the activation was -18.3%. The Potency result in experiment [2] and in experiment [3] was “inactive” throughout.
Consider `CC(=O)OC1CC(C)(C(=O)O)CC2C3=CC(=O)C4C5(C)CCC(OC6OC(C(=O)O)C(O)C(O)C6OC6OC(C(=O)O)C(O)C(O)C6O)C(C)(C)C5CCC4(C)C3(C)CCC12C` (stereo not given), for which the activation in experiment [1] was -4.46%. The Potency result in experiment [2] and in experiment [3] was “inactive” throughout.
As for `CC(C)c1cc(C(=O)N2CC[C@@H](NC(=O)C3CC3)C2)n[nH]1`, the activation in experiment [1] is -7.67%. The Potency result in experiment [2] and in experiment [3] was “inactive” each time.
With `CC(=O)O[C@H]1C[C@@]2(C)[C@@H](C[C@@H](O)[C@H]3[C@@]4(C)CC[C@@H](O)[C@@H](C)[C@@H]4CC[C@@]32C)/C1=C(\CCC=C(C)C)C(=O)O`, in experiment [1], the activation was 9%. In addition, the Potency result in experiment [2] and in experiment [3] was “inactive” each time.
Regarding `C=C1CC/C=C(/CO)C(=O)C[C@@H]2[C@@H]1CC2(C)C`, the activation in experiment [1] was 7.14%. Further, the Potency entry in experiment [2] and in experiment [3] was “inactive” each time.
As to `C=C1CC2C3(C)C(O)CC(=O)C(C)(C)C3C(OC(C)=O)C(OC(C)=O)C2(C)C2C(=O)OC(C)(C(=O)OC)C(=O)C12C` (stereo not given), the activation in experiment [1] is -16.8%. The Potency entry in experiment [2] and in experiment [3] was “inactive” each time.
